According to the supplement of paper PMC3342239:
Where a name gives a salt, the structure may show the parent alone.

These compounds were tested on Saccharomyces cerevisiae (assay: fraction of cells in G1 phase (DNA content, flow cytometry); higher = more cells with unreplicated DNA (G1 delay)). Settings: temperature: 30 C; YPD; JTY2953 pdr5 snq2 (sensitized); drug added to: cultures diluted from stationary phase; 6-7 h.
Procedure, shortened: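 For the G1 fraction, the Dean-Jett-Fox G1 peak area was divided by the sum of the G1 and G2/M areas. S. cerevisiae in YPD at 30°C received library drugs and was fixed 6–7 h later for sensitized JTY2953 (diluted 1∶200 from overnight, final 20 µg/ml), 6 h later for dividing JTY2953, or 4.33 h later for BY4741. Fixed cells were stained with SYTOX Green and 10,000 events recorded by flow cytometry.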

Compound | fraction of cells in G1 phase
COc1cc2nc(N(C)CCCNC(=O)C3CCCO3)nc(N)c2cc1OC (centres undefined) [Alfuzosin] (51.3611 µM) | 0.523
Cc1ccc(C(=O)c2cc(O)c(O)c([N+](=O)[O-])c2)cc1 [Tolcapone] (73.1937 µM) | 0.522
N[C@@H](Cc1cc(I)c(Oc2cc(I)c(O)c(I)c2)c(I)c1)C(=O)O (25.7441 µM) | 0.486
CN1CCCN=C1/C=C/c1cccs1 [Pyrantel pamoate] (33.6309 µM) | 0.464
CCCCN1C[C@H](O)[C@@H](O)[C@H](O)[C@H]1CO [Miglustat] (91.2063 µM) | 0.456
CN(C)CCC(c1ccc(Cl)cc1)c1ccccn1 (centres undefined) [Chlorpheniramine maleate] (72.7812 µM) | 0.452
CCN1CCC[C@H]1CNC(=O)c1c(O)c(Cl)cc(Cl)c1OC [Raclopride l-tartrate s(-)] (57.5963 µM) | 0.521
CN[C@@H]1[C@H](O)[C@H](NC)[C@H]2O[C@@]3(O)C(=O)C[C@@H](C)O[C@H]3O[C@@H]2[C@H]1O [Spectinomycin] (60.1763 µM) | 0.485
C[C@]12C=CC(=O)C=C1CC[C@@H]1[C@@H]2[C@@H](O)C[C@@]2(C)[C@H]1CC[C@]2(O)C(=O)CO [Prednisolone] (55.4855 µM) | 0.466
